Laboratory results: ChEMBL document CHEMBL4513216, “Probing the Open Global Health Chemical Diversity Library for Multistage-Active Starting Points for Next-Generation Antimalarials” (ACS Infect Dis, 2020)
The campaign covered roughly 65,000 compounds. About 2,100 (3.2%) showed an effect of 50% or more. The median lay at about -52%. For the sample, strong results were picked, then their nearest neighbours and some compounds at random.

test system: Plasmodium falciparum; assay: Screen against P. falciparum Asexual Blood Stage (ABS), at 5uM; assay type: functional, Dd2; details: tested at 5 uM

SMILES | INHIBITION
CC(C)(NCc1cccc(C(N)=O)c1)c1ccc2c(c1)OCO2 | 19.8%
COC[C@@]12CCO[C@@H]1CCN(Cc1ccc(C)s1)C2 | -35.8%
Cn1cc(NC(=O)c2cccc(-n3cnnn3)c2)cn1 | -36%
Cn1cc(C(=O)N2CCCC(c3cnccn3)C2)cn1 (configuration not stated) | -55.6%
Clc1cccc(N2CCC(NCc3cc[nH]n3)C2)c1 (configuration not stated) | -39.8%
c1ccc2oc(CN3CCCC3c3noc(C4CC4)n3)nc2c1 (configuration not stated) | 54.4%
Oc1ccc2oc3c(c2c1CN1CCOCC1)CCCC3 | 19.1%
Cc1nc2ccccc2nc1CN1CCCCC1Cn1cccn1 (configuration not stated) | -78.3%
Cc1nn(C)c(C)c1-c1cc(-c2cc(CC(=O)O)cs2)nc(N)c1C#N | -66.5%
CN1CCC(c2cccc(Cc3ccc(F)cc3)n2)CC1 | 0.302%
CC(C)CN1CCn2c(nc3cc(C(=O)NC(C)C)ccc32)C1 | -53.7%
COCC1CC2(CCN(C(=O)c3ccco3)CC2)CN1C(C)C (configuration not stated) | 24.5%
Cc1n[nH]c(C)c1-c1cc(-c2cccc(O)c2)nc(N)c1C#N | -71.8%
Cc1ccc(NC2CCN(C(=O)c3ccc(Cl)o3)CC2)nn1 | -6.11%
c1cc(CNCc2ccnc(N3CCOCC3)c2)c2c(c1)OCO2 | -31.4%
Cn1cc(CCC(=O)N2C[C@@H]3CC[C@H]2CN(Cc2ccccc2)C3)cn1 | 14.3%
CC(C)Nc1nc2c(c(N(C)C)n1)CCN(Cc1nccn1C)CC2 | 54.5%
Cc1csc(NC(=O)CN2CCc3c(nc(C4CC4)n3C)C2)n1 | -122%
CC(C)c1nn(C)c(N(C)C)c1CNCc1ccccc1CO | 44.8%
CCn1nnc2c1C(COCCN(C)C)CN(Cc1ccco1)C2 (configuration not stated) | -67.6%
Cc1cc(-c2cnc(N3CCCCCC3)nc2-c2cccnc2C)on1 | 3.45%
Clc1cc(NCc2ncc[nH]2)nc2[nH]ccc12 | -48.4%
O=C(c1cccnc1SC/C=C/c1ccccc1)N1CCOCC(O)C1 (configuration not stated) | 55.5%

SMILES | INHIBITION
CCCn1cc(CN2CCOCC2c2[nH]ncc2C)cn1 (configuration not stated) | -155%
CO[C@@H]1CCN(Cc2nccs2)C[C@@H]1Cc1ccccc1 | -9.75%
O=C(NCCNc1ccc(Br)cn1)c1ccc(O)cc1 | -20.5%
CN(Cc1ccco1)C1CCC12CCN(C(=O)c1ccco1)CC2 (configuration not stated) | -9.15%
COc1ccc(CNCC2CCN(CCO)CC2)cc1F | 58.2%
O=C(C(CNCc1cccnc1)c1ccccc1)N1CCOCC1 (configuration not stated) | -52.2%
Cc1cc(C)n(CC2CCCN2Cc2ncc(C(C)(C)C)o2)n1 (configuration not stated) | -80.1%
COc1ncccc1CN1C[C@H]2C[C@@H](C(=O)NCC3CC3)N(C)[C@H]2C1 | 51.2%
CCOc1ncccc1CNC(=O)Nc1ccc(CC)cc1 | -138%
CN(C)C(C(=O)NCc1cc(C(C)(C)C)n[nH]1)c1ccc(F)cc1 (configuration not stated) | -1.64%
CN(C)C(CNCc1nc(-c2ccsc2)no1)c1ccsc1 (configuration not stated) | 55.4%
CC(C)Nc1ncnc2c1CCN(C(=O)CCc1ccccc1)CC2 | -74.7%
Cc1nc(COC[C@H]2CCC[C@]23CN(CC2CC2)CCO3)cs1 | 32.7%
Cc1nn(CC(F)F)c2c1c(C(F)F)cc(=O)n2CC(=O)O | -111.45%
COc1ccccc1C1(C(=O)NCCN2CCCCC2)CCOCC1 | -35.3%
CC(C)n1nc(CN(C)C)c2c1CN(C(=O)CC1CC1)CC2 | -91.2%
CN1CCN(C[C@@H]2CN(C3Cc4ccccc4C3)C[C@@H]2CO)CC1 | 51.4%
CCS(=O)(=O)N1CCCN(CCCOC)CC1 | -97.9%
COc1ccccc1N1CCN(C(=O)c2ccnc(N(C)C)c2)CC1 | 41.8%
O=C1C[C@@H]2CC[C@H](CN1)N2C(=O)Cc1ccsc1 | -114%
CCn1nccc1CNC(=O)Cn1cc2c(n1)c(C)nn2C(C)C | -127%
COc1ccc(CNCc2c(C(C)C)nn(C)c2N(C)C)cn1 | -26.4%
Cc1ccc2cccc(S(=O)(=O)N(C)C3CCCN(C)C3)c2n1 (configuration not stated) | 33.8%

SMILES | INHIBITION
Cc1ccnc(NCCCN2CCc3ccccc32)n1 | 19.8%
NC(=O)C1CCCN1Cc1cccc(NC(=O)c2cc(Cl)cc(Cl)c2)c1 (configuration not stated) | -51%
CC1CCN(CCCNS(=O)(=O)c2cc(F)cc(F)c2)CC1 | 63.3%
OCC1CCC2(CC1)CN(Cc1ccsc1)Cc1ccccc1O2 (configuration not stated) | -50.7%
CN(CC(O)CO)c1nc(-c2cccnc2)nc2c1CCNC2 (configuration not stated) | -79.7%
Cc1ccc(C(C)N(C)Cc2nc3c(cnn3C)c(=O)[nH]2)s1 (configuration not stated) | 50%
CCOCC(=O)NCC(Cc1cccc(F)c1)N1CCCCC1=O (configuration not stated) | -88%
CCc1ccccc1OCC(=O)Nc1ccnc(OCCN(C)C)c1 | 59.7%
Cc1noc(C)c1CN(C)C(=O)NC1CCN(C2CC2)CC1 | -155%
CCN1CCn2c(C)cnc2C12CCN(C(=O)C(C)C)CC2 | -51.6%
C[C@@H]1CN(C2CCN(Cc3nn(C)c4cccc(Cl)c34)CC2)C[C@H](C)O1 | -9.68%
Cc1ccc(C(C)C(=O)N2CCCN(Cc3cscn3)CC2)cc1 (configuration not stated) | 57%
CN1CC(c2ccccc2)CC2(CCN(CC(=O)N(C)C)CC2)C1 (configuration not stated) | 53.8%
CN1CCO[C@@H]2CN(S(=O)(=O)c3ccccc3F)CC[C@@H]2C1 | 50.3%
CC(C)(C)c1nc(CNc2ccccc2SCCC(N)=O)cs1 | -98.5%
CC(O)CN1CCC(CN(C)C(=O)NC2CC2)CC1 (configuration not stated) | -50.7%
Cc1noc(C)c1CN(C)C(=O)NC1CCOCC1 | 16%
O=C(NCc1ccccn1)[C@@H]1COC[C@H]2CN(c3ncccn3)C[C@H]21 | -20.1%
CCc1c(C)nc2ccccc2c1N1CCC(O)CC1 | 0.854%
O=C(NCCN1CCCCC1)c1ccn(-c2ccc(F)cc2)n1 | 46.1%
Cc1nn(C)c(N2CCOCC2)c1CNCc1ccc(Cl)s1 | 53%
